In the supplement of paper PMC8728848:
This excerpt belongs to a sample that is enriched for the strongest signals.

Assays:
Test in all cases: glycan array binding signal (z-score within array); higher = stronger binding
Conditions in all cases: glycan notation: IUPAC condensed, linker removed
[1] = target: Fuc(a1-2)Gal(b1-4)Fuc(a1-3)]GlcNAc(b1-2)Man(a1-3)[Fuc(a1-2)Gal(b1-4)[Fuc(a1-3)]GlcNAc(b1-2)Man(a1-6)]Man(b1-4)GlcNAc(b1-4)GlcNAc
Summary of the method: (§1)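 From the Consortium for Functional Glycomics database, 3228 arrays were curated, keeping only those whose protein sequence was available. Binding is given as a within-array Z-score averaged across arrays sharing a protein sequence and across linkers. Negative Z-scores can be read as non-binding.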

[2] = target: Fuc(a1-2)[Gal(a1-4)]Gal(b1-4)GlcNAc
Summary of the method: as §1

[3] = target: Fuc(a1-2)[GalNAc(a1-3)]Gal(b1-3)GlcNAc(b1-3)GalNAc
Summary of the method: as §1

[4] = target: Fuc(a1-4)GlcNAc
Summary of the method: as §1

[5] = target: Gal(a1-3)Gal(b1-3)GlcNAc
Summary of the method: as §1

[6] = target: Gal(a1-3)Gal(b1-3)GlcNAc(b1-2)Man
Summary of the method: as §1

[7] = target: Gal(a1-3)Gal(b1-3)GlcNAc(b1-6)GalNAc
Summary of the method: as §1

[8] = target: Gal(a1-3)Gal(b1-4)GlcNAc(b1-2)Man(a1-3)[Gal(a1-3)Gal(b1-4)GlcNAc(b1-2)Man(a1-6)]Man(b1-4)GlcNAc(b1-4)GlcNAc
Summary of the method: as §1

[9] = target: Gal(a1-3)Gal(b1-4)[Fuc(a1-3)]GlcNAc(b1-2)Man(a1-3)[Gal(a1-3)Gal(b1-4)[Fuc(a1-3)]GlcNAc(b1-2)Man(a1-6)]Man(b1-4)GlcNAc(b1-4)GlcNAc
Summary of the method: as §1

[10] = target: Gal(a1-3)[Gal(a1-4)]Gal(b1-4)GlcNAc
Summary of the method: as §1

[11] = target: Gal(a1-4)Gal(b1-4)Gal
Summary of the method: as §1

[12] = target: Gal(a1-4)Gal(b1-4)GlcNAc
Summary of the method: as §1

[13] = target: Gal(a1-4)Gal(b1-4)GlcNAc(b1-2)Man(a1-3)[Gal(a1-4)Gal(b1-4)GlcNAc(b1-2)Man(a1-6)]Man(b1-4)GlcNAc(b1-4)GlcNAc
Summary of the method: as §1

[14] = target: Gal(a1-4)Gal(b1-4)GlcNAc(b1-3)Gal(b1-4)Glc
Summary of the method: as §1

[15] = target: Gal(a1-4)GlcNAc
Summary of the method: as §1

[16] = target: Gal(b1-2)Gal
Summary of the method: as §1

[17] = target: Gal(b1-3)Gal(b1-4)GlcNAc
Summary of the method: as §1

[18] = target: Gal(b1-3)GalNAc
Summary of the method: as §1

[19] = target: Gal(b1-3)GalNAc(a1-3)[Fuc(a1-2)]Gal(b1-4)GlcNAc
Summary of the method: as §1

[20] = target: Gal(b1-3)GlcNAc(a1-3)Gal(b1-4)GlcNAc
Summary of the method: as §1

[21] = target: Gal(b1-3)GlcNAc(b1-3)Gal(b1-4)GlcNAc(b1-2)Man(a1-3)[Gal(b1-3)GlcNAc(b1-3)Gal(b1-4)GlcNAc(b1-2)Man(a1-6)]Man(b1-4)GlcNAc(b1-4)GlcNAc
Summary of the method: as §1

[22] = target: Gal(b1-3)GlcNAc(b1-6)GalNAc
Summary of the method: as §1

[23] = target: Gal(b1-3)[Fuc(a1-4)]GlcNAc(b1-3)Gal(b1-4)[Fuc(a1-3)]GlcNAc
Summary of the method: as §1

[24] = target: Gal(b1-4)Glc6S
Summary of the method: as §1

[25] = target: Gal(b1-4)GlcNAc(a1-6)Gal(b1-4)GlcNAc
Summary of the method: as §1

[26] = target: Gal(b1-4)GlcNAc(b1-2)Man(a1-3)Man(b1-4)GlcNAc(b1-4)GlcNAc
Summary of the method: as §1

[27] = target: Gal(b1-4)GlcNAc(b1-2)Man(a1-3)[Gal(b1-4)GlcNAc(b1-2)Man(a1-6)]Man(b1-4)GlcNAc(b1-4)GlcNAc
Summary of the method: as §1

[28] = target: Gal(b1-4)GlcNAc(b1-2)Man(a1-3)[Man(a1-6)]Man(b1-4)GlcNAc(b1-4)GlcNAc
Summary of the method: as §1

[29] = target: Gal(b1-4)GlcNAc(b1-2)Man(a1-6)Man(b1-4)GlcNAc(b1-4)GlcNAc
Summary of the method: as §1

[30] = target: Gal(b1-4)GlcNAc(b1-2)Man(a1-6)[GlcNAc(b1-2)Man(a1-3)]Man(b1-4)GlcNAc(b1-4)GlcNAc
Summary of the method: as §1

[31] = target: Gal(b1-4)GlcNAc(b1-3)[Gal(b1-4)GlcNAc(b1-6)]Gal(b1-4)GlcNAc
Summary of the method: as §1

[32] = target: Gal3S(b1-4)Glc6S
Summary of the method: as §1

[33] = target: Gal6S(b1-3)GlcNAc6S
Summary of the method: as §1

[34] = target: Gal6S(b1-4)Glc6S
Summary of the method: as §1

[35] = target: Gal6S(b1-4)GlcNAc
Summary of the method: as §1

[36] = target: Gal6S(b1-4)GlcNAc6S
Summary of the method: as §1

[37] = target: GalNAc(b1-6)GalNAc
Summary of the method: as §1

[38] = target: GlcNAc(a1-4)Gal(b1-3)GlcNAc
Summary of the method: as §1

[39] = target: GlcNAc(b1-2)[GlcNAc(b1-6)]Man(a1-6)[GlcNAc(b1-2)Man(a1-3)]Man(b1-4)GlcNAc(b1-4)GlcNAc
Summary of the method: as §1

[40] = target: GlcNAc(b1-3)Fuc
Summary of the method: as §1

[41] = target: GlcNAc(b1-3)Gal(b1-4)GlcNAc(b1-3)GalNAc
Summary of the method: as §1

[42] = target: GlcNAc(b1-3)Gal(b1-4)GlcNAc(b1-3)[GlcNAc(b1-3)Gal(b1-4)GlcNAc(b1-3)]GalNAc
Summary of the method: as §1

[43] = target: GlcNAc(b1-3)Gal(b1-4)GlcNAc(b1-6)[Gal(b1-3)]GalNAc
Summary of the method: as §1

[44] = target: GlcNAc(b1-4)GlcNAc
Summary of the method: as §1

[45] = target: GlcNAc(b1-4)GlcNAc(b1-4)GlcNAc(b1-4)GlcNAc(b1-4)GlcNAc
Summary of the method: as §1

[46] = target: Kdn(a2-6)Gal(b1-4)GlcNAc
Summary of the method: as §1

[47] = target: Man(b1-4)GlcNAc
Summary of the method: as §1

[48] = target: Neu5Ac(a2-3)Gal(b1-3)GlcNAc(b1-2)Man
Summary of the method: as §1

[49] = target: Neu5Ac(a2-3)Gal(b1-3)[Fuc(a1-4)]GlcNAc(b1-3)Gal(b1-3)[Fuc(a1-4)]GlcNAc
Summary of the method: as §1

[50] = target: Neu5Ac(a2-3)Gal(b1-3)[Neu5Ac(a2-6)]GalNAc
Summary of the method: as §1

[51] = target: Neu5Ac(a2-3)Gal(b1-4)GlcNAc
Summary of the method: as §1

[52] = target: Neu5Ac(a2-3)Gal(b1-4)GlcNAc(b1-3)Gal(b1-4)GlcNAc(b1-3)Gal(b1-4)GlcNAc(b1-2)Man(a1-3)[Neu5Ac(a2-3)Gal(b1-4)GlcNAc(b1-3)Gal(b1-4)GlcNAc(b1-3)Gal(b1-4)GlcNAc(b1-2)Man(a1-6)]GalNAc
Summary of the method: as §1

[53] = target: Neu5Ac(a2-3)Gal(b1-4)[Fuc(a1-3)]GlcNAc(b1-3)Gal(b1-4)GlcNAc
Summary of the method: as §1

[54] = target: Neu5Ac(a2-3)Gal(b1-4)[Fuc(a1-3)]GlcNAc(b1-6)[Gal(b1-3)]GalNAc
Summary of the method: as §1

[55] = target: Neu5Ac(a2-3)[GalNAc(b1-4)]Gal(b1-4)Glc
Summary of the method: as §1

[56] = target: Neu5Ac(a2-6)GalNAc(b1-4)GlcNAc6S
Summary of the method: as §1

[57] = target: Neu5Gc(a2-6)GalNAc
Summary of the method: as §1

B1: Epa12 (Candida glabrata) (protein)
chain: MGSSHHHHHHSSGLVPRGSHMLEPDNSLQIFDSFLSNPSKYPLGCSPKITNPKKGLSMELYSYPYRKKGSHPCWDPAYLDPNFPRVGYKKNKLIARVDGVSGDINFNFHPKRQCTPIADYLPPNFNYNEPITTTNFTMLLYGYFKPKVTGLHTFDISADDLLFMNFGAGNAFDCCRRDSTADTFGNYVAWAIWGRRIVRNKLTVRLDKGIYYPLRLFFNNRDYYGQMRLTFKTEHGSERITDFSDYFFSVDDTSEGCPGLITYESECADVKSSTVLETDYITIQAEKE
[1]
  glycan array binding signal (z-score): -0.132
[2]
  glycan array binding signal (z-score): 4.84
[3]
  glycan array binding signal (z-score): -0.345
[4]
  glycan array binding signal (z-score): -0.241
[5]
  glycan array binding signal (z-score): 1.71
[6]
  glycan array binding signal (z-score): 3.52
[7]
  glycan array binding signal (z-score): 4.44
[8]
  glycan array binding signal (z-score): 2.04
[9]
  glycan array binding signal (z-score): -0.179
[10]
  glycan array binding signal (z-score): 1.17
[11]
  glycan array binding signal (z-score): -0.269
[12]
  glycan array binding signal (z-score): 3.53
[13]
  glycan array binding signal (z-score): 0.51
[14]
  glycan array binding signal (z-score): 1.9
[15]
  glycan array binding signal (z-score): 5.7
[16]
  glycan array binding signal (z-score): 0.125
[17]
  glycan array binding signal (z-score): 3.49
[18]
  glycan array binding signal (z-score): 0.135
[19]
  glycan array binding signal (z-score): -0.255
[20]
  glycan array binding signal (z-score): -0.242
[21]
  glycan array binding signal (z-score): -0.34
[22]
  glycan array binding signal (z-score): -0.093
[23]
  glycan array binding signal (z-score): -0.311
[24]
  glycan array binding signal (z-score): 3.51
[25]
  glycan array binding signal (z-score): 3.61
[26]
  glycan array binding signal (z-score): -0.259
[27]
  glycan array binding signal (z-score): 0.425
[28]
  glycan array binding signal (z-score): -0.214
[29]
  glycan array binding signal (z-score): -0.206
[30]
  glycan array binding signal (z-score): -0.119
[31]
  glycan array binding signal (z-score): -0.194
[32]
  glycan array binding signal (z-score): -0.255
[33]
  glycan array binding signal (z-score): 3.83
[34]
  glycan array binding signal (z-score): 7.51
[35]
  glycan array binding signal (z-score): 1.98
[36]
  glycan array binding signal (z-score): 8.69
[37]
  glycan array binding signal (z-score): -0.347
[38]
  glycan array binding signal (z-score): -0.483
[39]
  glycan array binding signal (z-score): -0.332
[40]
  glycan array binding signal (z-score): -0.36
[41]
  glycan array binding signal (z-score): -0.307
[42]
  glycan array binding signal (z-score): -0.348
[43]
  glycan array binding signal (z-score): -0.32
[44]
  glycan array binding signal (z-score): -0.359
[45]
  glycan array binding signal (z-score): -0.032
[46]
  glycan array binding signal (z-score): -0.005
[47]
  glycan array binding signal (z-score): -0.301
[48]
  glycan array binding signal (z-score): -0.336
[49]
  glycan array binding signal (z-score): -0.342
[50]
  glycan array binding signal (z-score): -0.335
[51]
  glycan array binding signal (z-score): -0.321
[52]
  glycan array binding signal (z-score): -0.239
[53]
  glycan array binding signal (z-score): -0.251
[54]
  glycan array binding signal (z-score): -0.245
[55]
  glycan array binding signal (z-score): -0.34
[56]
  glycan array binding signal (z-score): -0.36
[57]
  glycan array binding signal (z-score): -0.309
